Compounds with a hit are over-represented: about 4% of the library has one in this group of screens.
HIF-2a block: inhibitors of HIF-2a | 360,000 tested, 0.72% active | inhibition, % at 18.8 µM | 786-0 RCC cells HIF-2a reporter, luciferase luminescence, overnight | AID 624352;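 active means inhibition of the luminescence signal of 40% or more relative to plate controls, in a single-dose primary screen at 18.75 µM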
TWEAK Fn14 block: blocks TWEAK-Fn14 interaction in a reporter cell assay | TWEAK-stimulated Fn14 reporter cells, luciferase luminescence, 8 h | inhibition, % at 10 µM | 360,000 tested, 2% active | AID 1159606; in the data active means inhibition above about 50%
Peg3 promoter: Peg3 promoter activity inhibition. HeLa PEG-Prom luciferase reporter, luminescence, overnight. inhibition, % at 20 µM. 360,000 tested, 1.7% active. AID 588405;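 active means inhibition of at least 50% at 20 µM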
TROY NFkB inh: blocks TROY-dependent signaling in reporter cells; Q293 LMP1-TROYcd NF-kB luciferase reporter, 4 h; inhibition, % at 10 µM; 360,000 tested, 0.98% active; AID 1347056;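 active means compounds whose plate-normalised and pattern-corrected inhibition of the luciferase reporter signal at the single screening dose is 50% or more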
CF NFkB inh: blocks PAF-induced NF-kB reporter in cystic fibrosis cells | AID 588850 | inhibition, % at 5 µM | 360,000 tested, 0.86% active | KKLEB NF-kB-GFP reporter, GFP fluorescence overnight;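 active means at least 50% inhibition at 5 µM, scaled per plate between neutral and stimulator controls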;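 further: PAF is a Pseudomonas aeruginosa culture filtrate used as stimulus; plate controls were PAF-stimulated DMSO wells for no effect and unstimulated DMSO wells for full effect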
KKLEB cytotox: CF airway cell cytotoxicity counter-screen. AID 602141. activity change (cytotoxicity), % at 5 µM. KKLEB CF airway cells viability, ATPlite luminescence, overnight; active compounds read low; cells stimulated with P. aeruginosa culture filtrate. 360,000 tested, 0.36% active;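 active means corrected activity change at or below -50% at 5 µM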
Numbers without * were called inactive.

SMILES	HIF-2a block	TWEAK Fn14 block	Peg3 promoter	TROY NFkB inh	CF NFkB inh	KKLEB cytotox
O=c1cc(-c2ccc(O)cc2)oc2c1ccc1ccccc12	-78.5	37.6	-16.9	62.5*	-101.7	-9.0
OCC1OC(n2cnc3c(NCc4ccccc4O)ncnc32)C(O)C1O (configuration not stated)	-25.3	59.4*	70.7*	17.3	30.4	-53.6*
Cc1nnc(SCC(=O)Nc2ncc(Cl)cc2Cl)n1Cc1ccccc1	4.2	-6.1	1.2	4.0	-17.1	7.1
COc1cc(NC(=O)COC(=O)CC(NC(C)=O)c2ccccc2)cc(OC)c1 (configuration not stated)	12.2	5.5	4.0	-4.0	-4.7	-12.9
Cc1cccc(C)c1NC(=O)CN(C)C(=O)c1cccc(S(=O)(=O)N2CCN(c3ccccc3)CC2)c1	9.8	-8.4	-12.9	22.5	6.5	20.2
COc1ccc(C(=O)CC(=O)C(=O)Nc2ccc(C)c(C)c2)cc1	-2.4	-20.5	5.2	-39.8	14.5	6.5
O=C(CSc1cccc2cccnc12)N/N=C/c1ccc(F)cc1	10.8	-25.4	10.1	-11.3	3.1	-0.5
COc1cccc(C2C(C(=O)c3cc4ccccc4o3)=C(O)C(=O)N2CCN(C)C)c1OC (configuration not stated)	-4.3	-6.2	-7.5	16.8	7.4	-24.3
O=S(=O)(Nc1ccc(N=Nc2ccc(O)c3ccccc23)cc1)c1ccccc1	-1.0	44.9	24.5	37.2	-12.5	3.8
CCOC(=O)N1CCC2(CC1)CC(=O)c1cc(O)ccc1O2	2.2	63.5*	5.5	-7.3	7.0	-3.3
C=CCn1c(C)cc(C(=O)CN2NS(=O)(=O)c3ccccc3C2=O)c1C	-244.8	40.5	-158.9	68.8*	11.5	-11.7
Cc1ccccc1Sc1ncnc2onc(C)c12	8.5	32.2	5.7	19.0	6.8	3.6
O=C(NCc1ccccc1)C(c1ccncc1)N(C(=O)c1ccccn1)c1ccccc1 (configuration not stated)	-66.2	3.4	-116.2	-22.6	-9.7	11.2
Cc1cc(C(F)(F)F)nn1CC(=O)NNC(=S)Nc1ccc(F)cc1	6.7	9.5	14.1	-9.2	8.3	6.7
CC1=CC(C)(C)Nc2ccc(OC(=O)C(Cc3ccccc3)N3C(=O)c4ccccc4C3=O)cc21 (configuration not stated)	80.7*	110.3*	4.5	-3.7	13.2	3.3
Cc1ccc(-c2nc3cc(C)ccc3o2)cc1	-69.2	84.3*	-155.9	65.3*	-3.5	-22.7
CCCCOc1ccc(NC(=O)CN2CCN(CC)CC2)cc1	-8.3	-11.6	-4.1	-18.2	7.3	-1.9
CCC(=O)NC(=S)Nc1ccc(NC(=S)NC(=O)c2ccccc2)cc1	-32.4	31.6	-24.5	20.8	-3.2	5.6
CCOC(=O)C(CSCC(=O)c1ccc(Cl)cc1Cl)NC(=O)OC(C)(C)C (configuration not stated)	13.2	-1.9	5.9	-9.7	13.0	4.2
CC(C)(C)c1ccc(-c2cc(-c3ccccc3O)[nH]n2)cc1	-29.6	85.1*	-69.3	83.3*	-6.7	-4.3
Cc1cccc(C(=O)N2CCc3ccccc3C2)c1[N+](=O)[O-]	4.4	7.8	10.6	4.8	3.5	-7.6
c1ccc2c(c1)OCC(c1csc3ncnc(N4CCCCC4)c13)O2 (configuration not stated)	35.2	50.5*	15.7	33.0	45.5	-13.0
OCCC1CN(Cc2cnn(-c3ccccc3Cl)c2)CCN1Cc1ccsc1 (configuration not stated)	15.7	6.2	6.9	-0.3	-9.6	-0.9
COc1cccc2c(SCC(=O)N/N=C/c3ccc(O)c(O)c3)cc(C)nc12	0.1	21.9	22.2	7.7	15.5	-11.1
Nc1cccc(-c2nc3cc(S(=O)(=O)c4ccc5oc(-c6cccc(N)c6)nc5c4)ccc3o2)c1	-4.9	-12.2	73.0*	-25.9	-10.4	9.3
SMILES	HIF-2a block	TWEAK Fn14 block	Peg3 promoter	TROY NFkB inh	CF NFkB inh	KKLEB cytotox
O=C(CCCN1C(=O)/C(=C\c2ccccc2)SC1=S)Nc1ccc(O)cc1	60.9*	12.1	83.2*	15.9	10.3	-10.4
Cc1ccccc1-c1nc(C(=O)NCC2CCCO2)cc2c1[nH]c1ccccc12 (configuration not stated)	3.9	54.3*	46.0	-3.0	18.8	-0.5
CCN(CC)CCNc1cc(C)c(C#N)c2nc3ccccc3n12	2.0	-31.2	6.7	-7.0	-20.9	-3.6
O=C(/C=C/c1ccco1)Nc1ccc(Oc2ccc(Cl)cc2)cc1	-51.3	51.3*	13.1	6.2	-0.9	-8.5
O=C(Nc1ccccc1)C(c1ccccc1)C1CCCC1 (configuration not stated)	15.9	-15.4	7.7	-4.2	-17.8	3.8
c1ccc(CSc2ncnc3sccc23)cc1	-110.9	4.8	-63.4	1.1	8.4	-7.1
COc1cc(/C=C(\C#N)C(=O)c2ccc(O)c(O)c2)cc(I)c1O	2.6	20.5	10.1	13.5	-21.8	-14.2
Cc1cc(NC(=O)c2cccs2)ncc1NC(=O)C(C)(C)C	-79.6	46.7	-146.8	51.5*	-0.7	-4.5
CCCOc1ccc(-c2nc(SCc3ccccc3)[nH]c(=O)c2C#N)cc1OC	22.2	-23.7	22.3	51.4*	22.4	-10.5
COCCn1c(SCC(=O)c2[nH]c(C)c(C(C)=O)c2C)nc2ccccc21	7.6	-25.3	0.5	0.3	-12.6	7.1
CC(C)(C)N=C1NN=C(c2cc3ccccc3o2)CS1	-183.7	63.2*	-221.7	70.1*	-4.5	0.3
COc1ccc(C(=O)N2CC(=O)Nc3ccccc32)cc1S(=O)(=O)N1CCOCC1	-1.8	-2.1	3.5	-8.2	21.5	-13.0
CNc1ncnc(Sc2ccc(Cl)cc2)c1[N+](=O)[O-]	-10.9	85.7*	-8.2	-4.2	22.6	-13.0
c1ccc(CCNCCCOc2cccc3ccccc23)cc1	11.7	-12.3	50.3*	-12.7	22.5	5.9
Nc1c(Cl)c(Cl)nc(C(=O)OCC(=O)N2CCCC2=O)c1Cl	9.7	-11.8	7.8	2.9	19.0	4.3
CCOC(=O)CSc1nc2cc3c(cc2cc1C#N)OCCO3	-263.7	25.7	-245.9	57.3*	-2.1	7.1
CC(=O)c1ccc(-c2cccc(-c3nc4ccccn4c3NC3CCCCC3)c2)cc1	-75.6	22.3	62.0*	17.3	30.3	-19.2
COc1ccc(CCN2C(=O)CSC2=S)cc1OC	61.0*	2.5	59.6*	-12.2	16.2	-10.9
